PABP FP inh = PABP-poly(A) binding inhibition | P11940 | PABP-poly(A) RNA binding, fluorescence polarization | calls only at 35 µM | 290,000 tested, 1% active | AID 2014;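 note: calls also rest on retests at 20 µM and on dose response follow-up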
Target sequence (P11940 whole entry, looked up): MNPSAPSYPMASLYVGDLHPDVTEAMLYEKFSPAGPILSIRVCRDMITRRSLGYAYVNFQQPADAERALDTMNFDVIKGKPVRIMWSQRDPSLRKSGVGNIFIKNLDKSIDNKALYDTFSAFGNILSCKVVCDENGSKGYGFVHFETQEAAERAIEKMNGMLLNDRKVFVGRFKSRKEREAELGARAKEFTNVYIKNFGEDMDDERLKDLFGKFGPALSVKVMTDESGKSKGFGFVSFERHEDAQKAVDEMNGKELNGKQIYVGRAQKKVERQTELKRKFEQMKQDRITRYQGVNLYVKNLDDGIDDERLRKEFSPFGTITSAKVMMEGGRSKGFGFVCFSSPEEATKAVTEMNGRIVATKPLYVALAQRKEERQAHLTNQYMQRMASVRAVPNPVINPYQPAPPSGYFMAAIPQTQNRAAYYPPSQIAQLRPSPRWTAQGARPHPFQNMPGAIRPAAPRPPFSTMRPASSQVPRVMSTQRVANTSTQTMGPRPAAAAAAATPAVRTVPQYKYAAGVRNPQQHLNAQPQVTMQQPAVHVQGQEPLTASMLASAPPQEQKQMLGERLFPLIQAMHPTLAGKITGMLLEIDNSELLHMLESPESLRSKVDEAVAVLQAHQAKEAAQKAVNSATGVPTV
eIF4H FP inh = inhibitors of RNA binding by human eIF4H; inhibition, % at 35 µM; AID 2012; Q15056; eIF4H fluorescence polarization binding assay; 290,000 tested, 0.94% active;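 note: calls also rest on retests at 20 µM and on dose response follow-up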
PABP1 MLLE inh = inhibitors of microRNA-mediated deadenylation, human PABP1 MLLE binding. GST-MLLE / FITC-PAM2 fluorescence polarization. inhibition, % at 20 µM. 360,000 tested, 0.36% active. AID 588489; in the data active = inhibition above about 35%, passing the limit was not always enough;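 note: plate controls were DMSO wells with GST-MLLE for no effect and wells lacking GST-MLLE protein for full effect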
EBV gp42 inh = blocks Epstein-Barr virus glycoprotein 42 binding; Q1HVG2; Fluorescence polarization binding assay, mP read-out; inhibition, % (tested at 21.74 µM); 220,000 tested, 0.42% active; in the data active = inhibition above about 50%
eIF4E 4G PPI = blocks eIF4E binding to eIF4G; inhibition, % at 21.7 µM; P63073+Q04637; TR-FRET eIF4E-eIF4GI(517-606) binding, 2 h; 220,000 tested, 0.37% active; AID 782;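 active = inhibition above about 30%, limit read from the data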;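 note: 0% = full FRET control wells and 100% = background wells lacking eIF4GI fragment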
An asterisk follows results filed as active; i = inactive; ? = inconclusive; / = no result given; + = active, no number. Compounds with a hit are over-represented: about 1.7% of the library has one in this group of screens. Unless noted, the rule behind the calls is not given here.

SMILES	PABP FP inh	eIF4H FP inh	PABP1 MLLE inh	EBV gp42 inh	eIF4E 4G PPI
CC(CNC(=O)c1ccccc1Cl)c1ccccc1 (configuration not stated)	i	3	-7	/	/
COC(=O)C1=C(C)N(Cc2ccccc2)C(=NCCCCO)N[C@H]1c1ccccc1	+	28	/	/	/
Clc1cccc(C2Nc3cccc4cccc(c34)N2)c1Cl	+	103*	10	/	/
O=C(COC(=O)Cn1[nH]c(=O)c2ccccc2c1=O)NNC(=O)c1ccc(Br)cc1	/	/	-16	/	/
CCCCNc1nc(Nc2ccc(C)c(Cl)c2)c2cnn(C)c2n1	i	-11	-14	/	/
Nc1ccccc1C(=O)NC(=O)Nc1ccc(Oc2ncc(Br)cn2)c(Cl)c1	/	/	-10	/	/
Cc1ccc(S(=O)(=O)C(C#N)c2nc3ccccc3nc2N2CCCC2)cc1 (configuration not stated)	?	?	0	91*	-2
CC1CCN(C(=S)NC(=O)c2cccc([N+](=O)[O-])c2)CC1	i	-10	25	/	/
CC(C)(C)OC(=O)NOCC(=O)N(Cc1ccccc1)CC(O)COc1ccccc1 (configuration not stated)	/	/	-3	/	/
CCCCC(O)(CCCC)C(=O)N/N=C(\C)c1ccc(Cl)cc1	+	84*	-4	-16	0
CCOC(=O)c1c(-c2cccc([N+](=O)[O-])c2)csc1NC(=O)CCCOc1ccccc1	i	3	7	-2	76*
COC(=O)c1ccccc1NC(=O)CSc1nc(N)cc(N)n1	i	-5	18	-22	2
CC(=O)c1ccc(NC(=O)C2CCCNC2=O)cc1 (configuration not stated)	i	-1	40*	-15	-4
COc1cccc(-c2cnc(C(O)c3cc(C)cc(C)c3)[nH]2)c1 (configuration not stated)	/	/	17	/	/
CCn1c(=N)c(S(=O)(=O)c2ccc(C)cc2)cc2c(=O)n3ccccc3nc21	i	2	/	-10	1
COc1cc(OC)cc(C(=O)NNC(=O)CCC2CCCC2)c1	/	/	-11	/	/
O=C(O)CCN1C(=O)/C(=C/c2cn(-c3ccccc3)nc2-c2cccs2)SC1=S	i	65	-29	-196	30*
Cc1ccc(NC(=O)CC2SC(=O)N(c3ccccc3)C2=O)cc1 (configuration not stated)	i	0	45*	-8	2
CC(C)CN(C)C(=O)CCc1nnc(Cc2ccc(-c3ccccc3)cc2)o1	i	6	-2	-13	2
O=C(NC(=S)Nc1ccc(CN2CCOCC2)cc1)c1ccc([N+](=O)[O-])cc1	i	-5	52*	-31	1
CCCN1CCCc2cc(CN)ccc21	+	58*	45*	79*	1
Cc1c(NC(=S)NC(=O)C(C)(C)C)cccc1[N+](=O)[O-]	+	+	34	3	0
O=C(COc1ccccc1)Nc1c2c(nn1-c1ccccc1)CS(=O)C2 (configuration not stated)	i	-9	-5	/	/
CC1NC(=S)N(C2CCCCC2)C1=O (configuration not stated)	i	8	2	-2	0
COc1ccc(CN2C(=O)C(CC(=O)NCCN3CCOCC3)CC(C(=O)N3CCOCC3)=C2C)cc1 (configuration not stated)	/	/	5	/	/
SMILES	PABP FP inh	eIF4H FP inh	PABP1 MLLE inh	EBV gp42 inh	eIF4E 4G PPI
Cc1ccc(S(=O)(=O)N2CCN(CCOc3ccccc3)CC2)cc1	/	/	-6	/	/
O=C(C1=NN(c2ccccc2)C2C(=O)N(c3cccc(Cl)c3)C(=O)C12)c1ccccc1 (configuration not stated)	+	?	7	74*	10
COc1ccccc1-n1cc(-c2ccc([N+](=O)[O-])cc2)[nH]c1=S	i	-1	39*	-12	0
Cc1ccc(C)c(NC2=C(Cl)C(=O)OC2OC(C)C)c1 (configuration not stated)	+	+	-7	-2	-2
COc1ccc(/C=C2\SC(=S)N(CC(=O)NC3CCS(=O)(=O)C3)C2=O)cc1 (configuration not stated)	i	0	5	/	/
CCN(CC)C(=O)CC(c1cc(OC)c(OC)c(OC)c1)c1c(OC)cc(OC)c2c(-c3ccccc3)cc(=O)oc12 (configuration not stated)	+	103*	-3	99*	34*
COc1ccc(-c2nnc(NC(=O)c3cccs3)s2)c(OC)c1	i	55*	0	-5	14
O=C(CSc1nc2cc(Cl)ccc2s1)c1cc2ccccc2o1	+	45*	-17	-26	-3
Cc1cccc(OCC(=O)Nc2nnc(-c3ccco3)s2)c1	i	33	10	-23	2
Cc1c(C(=O)Nc2cccc(Cl)c2)c2ccccn2c1CCc1ccncc1	+	?	-25	4	2
CCn1c(C)cc(C)c(C#N)c1=O	i	6	10	-9	1
O=C(NNc1ccc(Cl)cc1)c1sccc1Cl	i	-10	42*	-19	1
COc1ccccc1C(CC(=O)Nc1ccc(C)c(C)c1)c1ccc(OC(C)C)cc1 (configuration not stated)	i	0	9	-7	-4
CCOC(=O)c1c(N)sc2c1CCCC2	i	6	27	9	-7
COC(=O)C1=C(C(=O)OC)C(c2cc(Br)ccc2O)c2sc(=O)[nH]c2S1 (configuration not stated)	i	0	44*	22	3
COc1ccc(OC)c(S(=O)(=O)N2CCN(c3ccccn3)CC2)c1	i	11	3	-18	9
CSc1nc2oc3c(c2c2nncn12)CC(C)(C)SC3	i	32	45*	-2	7
O=c1cc(C(F)(F)F)[nH]c2ccc(C(F)(F)F)cc12	i	5	-17	-8	2
COc1ccc(NC(C)=[N+](C)CCNS(=O)(=O)c2ccc(Cl)cc2)cc1	+	-16	-49	/	/
Cc1cccc2c(Cl)cc(=O)[nH]c12	i	4	/	8	7
Cc1ccc(-c2ccc(C3C(C#N)=C(N)Oc4n[nH]c(C)c43)o2)cc1 (configuration not stated)	+	54*	-16	10	1
CC(=O)C[C@@H](O)CC(=O)[C@@H]1OC(=O)[C@H](C)C/C=C\Cc2ccccc21	/	/	5	/	/
Cc1ccc([N+](=O)[O-])cc1NC(=O)Cc1cccs1	i	37	-14	36	37*
